Assay results as given in PubChem BioAssay AID2283186 (EPA ToxCast).
Active and inactive are the calls of the source. The calls were made as follows: active = hit-call score of the fitted dose curve at least 0.9, where 1 is the maximum; inactive = score below 0.9.

What follows are compounds tested against human p21 Activated Kinase 2 (PAK2), PAK2 (gene 5062) (UniProt Q13177) (assay: NVS_ENZ_hPAK2: NovaScreen (NVS) Enzymatic Assay for human p21 Activated Kinase 2 (PAK2)).
Method: NVS_ENZ_hPAK2 is a biochemical, single-readout assay that uses extracted gene-proteins in a cell-free assay. Measurements were taken 1 hour after chemical dosing in a 384-well plate.NVS_ENZ_hPAK2 is one of one assay component(s) measured or calculated from the NVS_ENZ_hPAK2 assay. It is designed to make measurements of enzyme activity, a form of enzyme reporter, as detected with fluorescence intensity signals by Fluorescence and electrophoretic mobility shift technology.Data from the assay component NVS_ENZ_hPAK2 was analyzed into 1 assay endpoint. This assay endpoint, NVS_ENZ_hPAK2, was analyzed in the positive analysis fitting direction relative to DMSO as the negative control and baseline of activity. Using a type of enzyme reporter, loss-of-signal activity can be used to understand changes in the enzymatic activity as they relate to the gene PAK2. Furthermore, this assay endpoint can be referred to as a primary readout, because this assay has produced multiple assay endpoints where this one serves a enzymatic activity function. To generalize the intended target to other relatable targets, this assay endpoint is annotated to the kinase intended target family, where the subfamily is serine/threonine kinase. […]

human p21 Activated Kinase 2 (PAK2), PAK2 (gene 5062), sequence (Q13177 whole entry, looked up): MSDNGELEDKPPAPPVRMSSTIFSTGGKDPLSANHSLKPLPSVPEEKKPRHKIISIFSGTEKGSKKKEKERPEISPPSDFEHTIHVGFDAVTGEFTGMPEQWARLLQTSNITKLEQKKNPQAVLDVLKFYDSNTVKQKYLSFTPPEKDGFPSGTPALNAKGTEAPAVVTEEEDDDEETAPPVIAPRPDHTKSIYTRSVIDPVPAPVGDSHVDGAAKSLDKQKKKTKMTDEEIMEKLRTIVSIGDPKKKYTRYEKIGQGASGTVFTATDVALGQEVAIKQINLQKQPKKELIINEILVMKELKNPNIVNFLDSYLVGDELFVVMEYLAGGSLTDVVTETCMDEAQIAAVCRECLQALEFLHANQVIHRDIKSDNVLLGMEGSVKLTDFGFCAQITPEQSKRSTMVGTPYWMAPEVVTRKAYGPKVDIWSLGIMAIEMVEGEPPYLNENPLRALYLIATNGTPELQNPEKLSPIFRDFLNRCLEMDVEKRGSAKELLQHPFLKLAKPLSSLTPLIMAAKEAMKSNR

Q: Which outcome does the source give for `COCCO` here?
A: inactive

Q: With `CC(C)(c1ccc(O)cc1)c1ccc(O)cc1` as the compound, how does the outcome read?
A: inactive
